The structures appear in SMILES notation. Out of some 190,000 compounds screened, fewer than 10 were called active.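 The calls were made as follows: active = EC50 below 50 µM in the dose-response confirmation; inactive = the rest.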 A selection follows. Results with a measured potency or affinity are listed apart.

The assay in a line: protection against thapsigargin-triggered cell killing – 384-well, CSM14.1, ATP luminescence, primary screen (AID 1222).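 Also: death triggered by thapsigargin at about 15 µM added after 2 h compound pretreatment; cell ATP read after overnight thapsigargin exposure of roughly 18 to 22 hours; reference of the scale not given here.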 The following applies: CSM14.1 thapsigargin-induced death rescue, at 20 µM, stronger effect = higher value.
For the compound `O=C(NCC1CC1)[C@@H]1C[C@H]1[C@@H](NP(=O)(c1ccccc1)c1ccccc1)c1ccccc1`, the cellular ATP content (survival) was -1.2% (inactive). As for `CC(=O)c1ccc(OCCCN2CCCCC2)cc1`, the figure is -1.3% (inactive); as for `O=C(COC(=O)c1cc(Br)ccc1O)Nc1cc(S(=O)(=O)N2CCCC2)ccc1Cl`, -0.8% (inactive); as for `O=C(NCCCN1CCCC1)c1cc2c(Cl)nc3ccccc3c2s1`, -12% (inactive). As for `CC(=O)Cn1c(N2CCC(Cc3ccccc3)CC2)nc2c1c(=O)[nH]c(=O)n2C`, the figure is -1.8% (inactive); as for `CCn1c(SCc2ccccc2Cl)nc2nc3c(cc2c1=O)CCCC3`, -4.7% (inactive); as for `CC(=O)Nc1ccc(OCc2cccc([N+](=O)[O-])c2)cc1`, 1.1% (inactive).

In the case of `O=C(CSc1nc2ccccc2[nH]1)Nc1nc(-c2cccc(Br)c2)cs1`, the cellular ATP content (survival) was -3.8% (inactive). On to `CCOC(=O)C1CCN(C(=O)CCS(=O)(=O)c2ccc3c(c2)CC(C)N3C(=O)CC)CC1` (centres undefined), for which the cellular ATP content (survival) is 0.4% (inactive). As for `Cc1ccc(C)c(N2CCN(C(=O)CN(C)S(=O)(=O)c3cnc[nH]3)CC2)c1`, the figure is -1.7% (inactive).

For `O=C(NCCO)c1cccc2c1C(=O)c1ccccc1-2`, the cellular ATP content (survival) was -1.3% (inactive). In the case of `Cc1[nH]c2ccccc2c1C(=O)COC(=O)Cn1c(C(F)(F)F)nc2ccccc21` it was 0.2% (inactive); in that of `Cc1ccc(CNS(=O)(=O)/C=C/c2ccc3c(c2)OCO3)cc1`, -2.2% (inactive). Turning to `CC(=O)Nc1ccccc1C(=O)N1CCN(c2cccc(C)c2C)CC1`, the cellular ATP content (survival) was -1.4% (inactive). Turning to `O=C(NCc1ccccn1)C1CC(c2ccc(F)cc2)=NO1` (centres undefined), the cellular ATP content (survival) is -1% (inactive). For the compound `CSc1nccc(N2CCN(c3ccc(F)cc3)CC2)n1`, the cellular ATP content (survival) is 5.7% (inactive). Regarding `Cc1ccc(NC(=O)c2ccc(OC(=S)N3CCOCC3)cc2)cc1`, the cellular ATP content (survival) was -1.3% (inactive). In the case of `Cc1cc(C)n(C(=O)COc2c(C)cccc2C)n1` it was -2.8% (inactive); in that of `CCc1ccc(-c2nc(CCl)cs2)cc1`, -1.7% (inactive).

Consider `C=CCNCCCCOc1ccc(C)cc1[N+](=O)[O-]`, for which the cellular ATP content (survival) was -1.5% (inactive).

Consider `CN(C)S(=O)(=O)c1ccc(C(=O)OCc2ccc(C#N)cc2)cc1`, for which the cellular ATP content (survival) was -0.2% (inactive). Regarding `C(=N\Nc1nc(N2CCOCC2)nc(N2CCOCC2)n1)/c1cccnc1`, the cellular ATP content (survival) is 1.2% (inactive). As for `CCOC(=O)c1cc2cc([N+](=O)[O-])cc(OC)c2oc1=O`, the figure is 0% (inactive); as for `CC(=O)c1c(C)[nH]c(C(=O)COC(=O)CCSc2ccccc2)c1C`, 0.3% (inactive). Consider `COc1ccc(-c2csc(Nc3ccccc3)n2)cc1`, for which the cellular ATP content (survival) is -1.2% (inactive). `C=CC[C@@H]1Cc2c(Br)ccc(Br)c2[C@@H](CC=C)N1`: the cellular ATP content (survival) was -0.9% (inactive). In the case of `Cc1ccccc1OCc1nnc(SCC(=O)Nc2ccc3nc(SCC(=O)Nc4ccccc4)sc3c2)n1C` it was -0.5% (inactive); in that of `COc1cc(NC(=O)CN2c3cccc4cccc(c34)S2(=O)=O)cc(OC)c1OC`, -1% (inactive).

Regarding `C=CCn1c(=O)c(C(=O)OCC)c(O)c2ccccc21`, the cellular ATP content (survival) is -1.4% (inactive). As to `CC(C)c1ccc(N2C(=O)CSC23C(=O)N2CCCc4cccc3c42)cc1` (centres undefined), the cellular ATP content (survival) is -0.3% (inactive). Regarding `O=C1CCc2cc(S(=O)(=O)NC(Cc3ccccc3)C(=O)NC3CCCCC3)ccc2N1` (centres undefined), the cellular ATP content (survival) was 0% (inactive). In the case of `Cc1ccc(CCNC(=O)C2CCN(C(=O)N(C)C)CC2)cc1`, the cellular ATP content (survival) was -1.1% (inactive). Turning to `CCOC(=O)CC1ON(C)C(=O)N1c1ccc(Cl)cc1Cl` (centres undefined), the cellular ATP content (survival) is 0.4% (inactive). Regarding `COc1cc(/C=N/Nc2nc(Nc3ccccc3)nc(N3CCCCC3)n2)ccc1OCC(=O)O`, the cellular ATP content (survival) was -1.5% (inactive).

Regarding `COCCN(C(=O)Cc1cccs1)C(C(=O)NC1CCCC1)c1ccc(OC)c(OC)c1` (centres undefined), the cellular ATP content (survival) was -1% (inactive). In the case of `Cc1ccc(-c2nnc(CSc3nnc(COc4cccc5ccccc45)n3-c3ccccc3)o2)cc1`, the cellular ATP content (survival) was 0.6% (inactive). For `CC(C)=CCN1CCN(Cc2ccc(C)s2)CC1CCO` (centres undefined), the cellular ATP content (survival) is 0.8% (inactive).

Turning to `c1cnc2c(SCc3ccc(-c4nnco4)cc3)cccc2c1`, the cellular ATP content (survival) was -0.4% (inactive). Take `CC(=O)Nc1nc2ccc(NC(=O)c3ccco3)cc2s1`: the cellular ATP content (survival) is -5.6% (inactive). `O=C1OC(Cc2ccccn2)C(=O)C1=C1SCCS1` (centres undefined): the cellular ATP content (survival) was -2.9% (inactive). For `O=C(c1ccc(Cl)c(S(=O)(=O)N2CCCCCC2)c1)N1CCN(c2ccccc2O)CC1`, the cellular ATP content (survival) was 0.3% (inactive). Regarding `NS(=O)(=O)c1ccc(CCNC(=O)CN2CCN(c3cccc(Cl)c3)CC2)cc1`, the cellular ATP content (survival) is -2.9% (inactive). As for `Cn1c(N)c(C(=O)COC(=O)c2ccnc3ccccc23)c(=O)n(C)c1=O`, the figure is -2.1% (inactive); as for `O=C1CCCN1CCCN1C(=O)N[C@@H](Cc2ccccc2)C1=O`, 2% (inactive). On to `Cc1cc(C)cc(OCC(=O)NNC(=O)C2CCCO2)c1` (centres undefined), for which the cellular ATP content (survival) is -0.3% (inactive). As for `CC1CCCC(NC(=O)COC(=O)Cc2ccsc2)C1C` (centres undefined), the cellular ATP content (survival) was -1.7% (inactive).

For the compound `Cc1ccc(CSCc2nnc(SCC(=O)N3CCN(c4ccccc4)CC3)n2C)cc1`, the cellular ATP content (survival) is 2% (inactive).

Regarding `N#Cc1ccccc1Cn1cc(/C=C/[N+](=O)[O-])c2ccccc21`, the cellular ATP content (survival) was 4% (inactive).

Consider `O=C(CCn1nnc2ccccc21)Nc1nnc(-c2ccccc2F)s1`, for which the cellular ATP content (survival) was 0.6% (inactive).

Take `Cc1ccc(C)c(N2CCN(C(=O)COc3cc(=O)n(C)c4ccccc34)CC2)c1`: the cellular ATP content (survival) was -0.1% (inactive). On to `Cc1ccc(CNC(=O)C(=O)NCC2OCCN2C(=O)c2cccs2)cc1` (centres undefined), for which the cellular ATP content (survival) was -0.2% (inactive).

With `CCN1C=C(Cc2ccc(OC)cc2)C2=C(C1)C(c1ccc(OC)cc1)C(C#N)=C(N)O2` (centres undefined), the cellular ATP content (survival) was -1.8% (inactive). In the case of `O=C(N/N=C/c1ccc(OCC(=O)N2CCCCC2)cc1)c1ccccc1O` it was 2.1% (inactive). Consider `CCC1Sc2ccccc2N(CC(=O)NC2CCCC2)C1=O` (centres undefined), for which the cellular ATP content (survival) is -1.6% (inactive). Turning to `Cc1ccc(C(=O)N/C(=C\c2ccc(Br)cc2)c2nc(=S)[nH][nH]2)cc1`, the cellular ATP content (survival) was -11.2% (inactive). As for `COc1ccc(OC)c(NC(=O)C2CCC(CNc3c(N4CCC(C)CC4)c(=O)c3=O)CC2)c1` (centres undefined), the figure is 1.6% (inactive). In the case of `O=CN1CCN(C(=O)c2ccc([N+](=O)[O-])cc2)CC1`, the cellular ATP content (survival) is 1.3% (inactive). `COc1cccc(C(=O)CSc2nnc(CNS(C)(=O)=O)n2-c2ccc(C)cc2)c1`: the cellular ATP content (survival) is 0.4% (inactive).

In the case of `COCc1ccc([C@@H]2C[C@H]3CN(Cc4ccccc4C)C(=O)[C@]34CCCN24)o1`, the cellular ATP content (survival) was 6.6% (inactive). As for `CCCOC(=O)CN1C(=O)c2ccccc2C1=O`, the figure is -2.4% (inactive); as for `Cc1ccc(S(=O)(=O)N(CC(=O)N/N=C/c2cccc(Cl)c2)c2cccc3cccnc23)cc1`, 4.7% (inactive); as for `CCC(Sc1nc(N)cc(=O)[nH]1)C(=O)Nc1cc(C)on1` (centres undefined), 1.6% (inactive).

Regarding `COc1ccc(NC(=O)c2ccccc2NC(=O)CSc2ccc(C)cc2)cc1`, the cellular ATP content (survival) is 4% (inactive). On to `Cc1ccc(C(=O)NNC2CC(=O)N(c3ccc4c(c3)OCCO4)C2=O)cc1` (centres undefined), for which the cellular ATP content (survival) was -0.8% (inactive). `NC(N)=NC(N)=Nc1ccc(SC(F)(F)F)cc1`: the cellular ATP content (survival) was 0.3% (inactive). Consider `COc1ccccc1-c1noc(CCC(=O)Nc2cc(C(F)(F)F)ccc2Cl)n1`, for which the cellular ATP content (survival) is 1% (inactive). Take `O=C(Nc1cccc(-c2cn3cccnc3n2)c1)Nc1ccccc1F`: the cellular ATP content (survival) was -0.8% (inactive).

Take `O=C(NNS(=O)(=O)c1ccccc1)c1ccc(S(=O)(=O)N2CCCCC2)cc1`: the cellular ATP content (survival) was -2.8% (inactive).

Regarding `CSc1ccc(C(C(C(=O)c2cccs2)N2CCOCC2)N2CCOCC2)cc1` (centres undefined), the cellular ATP content (survival) was -1.7% (inactive). Turning to `CCCn1c(=O)c2ccccc2n2c(SCC(=O)NCc3cccs3)nnc12`, the cellular ATP content (survival) was 2.6% (inactive). With `COC(=O)C1=C(N)Oc2cc(C)n(Cc3cccnc3)c(=O)c2C1c1cc(OC)ccc1OC` (centres undefined), the cellular ATP content (survival) is -3.1% (inactive). As for `O=C(COc1ncnc2scc(-c3ccccc3)c12)NC1CCCc2ccccc21` (centres undefined), the figure is -2.4% (inactive). As for `O=c1ccccn1CCOc1ccccc1Cl`, the figure is 0.2% (inactive). Consider `CCOC(=O)C1C(=O)C=C(c2ccc(Br)cc2)CC1c1ccco1` (centres undefined), for which the cellular ATP content (survival) was 0.2% (inactive). As to `C[C@@H]1NC(=O)c2cc([N+](=O)[O-])cc(I)c2NCCCC[C@@H](C(N)=O)NC(=O)[C@H](CCC(=O)O)NC1=O`, the cellular ATP content (survival) was 6.5% (inactive).

In the case of `Cc1cc(C)n2nc(-c3ccsc3-n3c(C)ccc3C)cc2n1`, the cellular ATP content (survival) is 6% (inactive). Regarding `Cn1c(=NC(=O)C2CCN(S(=O)(=O)c3cccs3)CC2)sc2ccccc21`, the cellular ATP content (survival) was -0.7% (inactive).

Turning to `COC(=O)COc1ccc(S(=O)(=O)N2CCc3ccccc3C2)cc1C`, the cellular ATP content (survival) was -0.7% (inactive). Regarding `Cc1ccc(C(=O)/C=C/c2ccc(F)cc2)o1`, the cellular ATP content (survival) was -13.2% (inactive). As for `O=C(O)CCCn1cc(NC(=O)c2cc(F)c(F)cc2Cl)cn1`, the figure is -2.1% (inactive); as for `COc1ccccc1CNC(=O)CCNC(=O)Cn1cnc2ccccc2c1=O`, 0.7% (inactive); as for `CC1(C)CC(=O)C2=C(C1)NC(=O)CC2c1cc2c(cc1Br)OCO2` (centres undefined), -0.1% (inactive). As for `O=C(N/N=C/c1ccncc1)NC1CCCCC1`, the cellular ATP content (survival) was -0.5% (inactive). Turning to `COc1cc(C(=O)Nc2cccc(-c3cn4cccnc4n3)c2)cc(OC)c1OC`, the cellular ATP content (survival) is -2% (inactive). In the case of `O=C1c2ccccc2C(=O)C1C1=Nc2ccccc2NC(c2ccccc2)C1` (centres undefined) it was 4.7% (inactive); in that of `Nc1ccc(Cc2nc3cc4ccccc4cc3[nH]2)cc1`, -1.5% (inactive).

Take `CCc1cccc(C)c1NC(=S)N(Cc1cccnc1)Cc1ccco1`: the cellular ATP content (survival) is -2.7% (inactive). In the case of `O=C(COc1ccc(Cl)cc1)N1CCN(C(=O)Cc2ccccc2)CC1`, the cellular ATP content (survival) was 5.3% (inactive).

As for `CCOC(=O)N1CCN(C(=O)c2cnn3ccccc23)CC1`, the cellular ATP content (survival) is 2.2% (inactive). For `O=C(N/N=C/c1cccc(Oc2ccccc2)c1)c1ccccc1Br`, the cellular ATP content (survival) is 0% (inactive). As to `Cc1cccc(-n2cnc3cc(C(=O)N4CCc5ccccc54)ccc32)c1`, the cellular ATP content (survival) is -2.1% (inactive). Regarding `Cc1[nH]nc(Nc2ccc(O)cc2)c1[N+](=O)[O-]`, the cellular ATP content (survival) was -1.1% (inactive). For the compound `O=C(/C=C/c1ccco1)OCn1nnc2ccccc2c1=O`, the cellular ATP content (survival) was -0.7% (inactive). In the case of `Cc1cccc(-c2ncc(CN3CCN(CCC(C)C)C(CCO)C3)cn2)c1` (centres undefined), the cellular ATP content (survival) is 0.8% (inactive).

These data come from PubChem BioAssay AID1222 (Sanford-Burnham Center for Chemical Genomics, 2008).
